Results filed as inconclusive are left out. Entries that show only a call come without a potency. Active and inactive are the calls of the source. Calls follow the shape of the dose curve; as a rule, active = well fitted inhibition curve with a large enough effect in the repeat runs; inconclusive = weak or mixed curves; inactive = no such curve, though single readings can be large or run the other way.
molecular target: Cytochrome P450 3A4 (Homo sapiens) (UniProt P08684); experiment: Cytochrome P450 Family 3 Subfamily A Member 4 (CYP3A4) small molecule antagonists: luciferase reporter qHTS assay (AID 1671201); details: P450-Glo CYP3A4 enzyme, luciferin luminescence, 1 h; series mostly up to 115 µM; also: nearly all actives have a fitted effect of over 50% in size
Summary of the method: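 Compounds in DMSO were pin-transferred onto CYP3A4 enzyme-substrate mix and held 10 min at room temperature. NADPH regenerating solution started the reaction for 1 h; luciferin detection reagent stopped it, and luminescence was read after 20 min.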
Potency is read from the fitted curve at half-maximal effect.

Cytochrome P450 3A4 (Homo sapiens), sequence (P08684 whole entry, looked up): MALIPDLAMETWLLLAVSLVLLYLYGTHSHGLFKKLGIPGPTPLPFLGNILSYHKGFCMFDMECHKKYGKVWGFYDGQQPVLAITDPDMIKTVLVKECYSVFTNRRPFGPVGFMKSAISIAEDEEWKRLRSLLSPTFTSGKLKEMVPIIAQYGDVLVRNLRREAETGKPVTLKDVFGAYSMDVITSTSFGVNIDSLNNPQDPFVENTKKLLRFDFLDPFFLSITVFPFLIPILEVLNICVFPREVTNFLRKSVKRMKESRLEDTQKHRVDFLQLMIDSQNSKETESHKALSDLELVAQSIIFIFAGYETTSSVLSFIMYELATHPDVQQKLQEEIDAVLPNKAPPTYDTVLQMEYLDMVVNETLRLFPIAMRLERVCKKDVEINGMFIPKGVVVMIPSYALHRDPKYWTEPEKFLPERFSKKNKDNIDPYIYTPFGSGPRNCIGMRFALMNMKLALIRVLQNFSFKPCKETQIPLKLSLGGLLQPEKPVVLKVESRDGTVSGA

Q: With `CCCCCCCCCCCCCCCC[N+](C)(C)Cc1ccccc1` as the molecule, how does the Potency read?
A: inactive

Q: Which Potency does the source give for `O=c1[nH]cc(F)c(=O)[nH]1` here?
A: inactive

Q: For `C=CCc1ccc(O)c(OC)c1`, which Potency is on record?
A: inactive

Q: For `Cc1cc(C)nc(NS(=O)(=O)c2ccc(N)cc2)n1`, which Potency is on record?
A: inactive

Q: How did the Potency turn out when `CN(C)C(=S)SC(=S)N(C)C` was run?
A: inactive

Q: Which Potency does the source give for `CS(=O)(=O)OCCCCOS(C)(=O)=O` here?
A: inactive

Q: Which Potency does the source give for `OC[C@H]1O[C@H](O[C@]2(CCl)O[C@H](CCl)[C@@H](O)[C@@H]2O)[C@H](O)[C@@H](O)[C@H]1Cl` here?
A: inactive

Q: Which Potency does the source give for `COc1ccc(OC(F)(F)F)cc1CN[C@H]1CCCN[C@H]1c1ccccc1` here?
A: 1780 nM (active)

Q: Which Potency does the source give for `Cc1ncc([N+](=O)[O-])n1CCO` here?
A: inactive

Q: For `COc1ccc2cc(S(=O)(=O)N[C@H](CC(=O)N[C@H](Cc3ccc(CN4[C@H](C)CCC[C@@H]4C)cc3)C(=O)N(C)C(C)C)c3ccc4c(c3)OCO4)ccc2c1`, which Potency is on record?
A: 94.9 nM (active)

Q: Which Potency does the source give for `CC(O)(P(=O)(O)O)P(=O)(O)O` here?
A: inactive

Q: Which Potency does the source give for `CC1(C)S[C@@H]2[C@H](NC(=O)[C@H](N)c3ccccc3)C(=O)N2[C@H]1C(=O)O` here?
A: inactive

Q: How did the Potency turn out when `C=C(C)C(=O)OCC(C)O` (stereo unspecified) was run?
A: inactive

Q: With `COc1cccc(O)c1O` as the molecule, how does the Potency read?
A: inactive

Q: Which Potency does the source give for `CCN(Cc1c(F)cccc1Cl)c1c([N+](=O)[O-])cc(C(F)(F)F)cc1[N+](=O)[O-]` here?
A: 399 nM (active)

Q: Which Potency does the source give for `O=C1O[C@H]([C@@H](O)CO)C(O)=C1O` here?
A: inactive

Q: With `CC12CCC(CC1)C(C)(C)O2` as the molecule, how does the Potency read?
A: inactive

Q: `CC(=O)C(=O)O` was tested. Which Potency did it give?
A: inactive

Q: How did the Potency turn out when `Cc1cn([C@H]2C=C[C@@H](CO)O2)c(=O)[nH]c1=O` was run?
A: inactive

Q: For `COc1ccc(CN(CCN(C)C)c2ccccn2)cc1`, which Potency is on record?
A: inactive

Q: Which Potency does the source give for `NS(=O)(=O)c1cc2c(cc1Cl)NCNS2(=O)=O` here?
A: inactive

Q: Which Potency does the source give for `Cc1c(C(=O)O)c(O)cc2c1C(=O)c1c(O)c([C@@H]3O[C@H](CO)[C@@H](O)[C@H](O)[C@H]3O)c(O)c(O)c1C2=O` here?
A: inactive

Q: Which Potency does the source give for `C1=CC2C3C=CC(C3)C2C1` (stereo unspecified) here?
A: inactive

Q: For `CCOc1ccc(NC(C)=O)cc1`, which Potency is on record?
A: inactive

Q: With `NC(=O)c1cccnc1` as the molecule, how does the Potency read?
A: inactive

Q: With `O=C(O)CC(O)C(=O)O` (stereo unspecified) as the molecule, how does the Potency read?
A: inactive

— PubChem BioAssay (Tox21)
